Test results reported in the supplement of paper PMC6992640.
± gives the standard deviation of the averaged measurements.

System: HCI09 (cells of a triple-negative luminal androgen receptor type breast cancer xenograft)
Assay: cell viability (% of vehicle); higher = less cytotoxic
Conditions: 10 µM; 72 h
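Note: PDX cells carrying CMV promoter-driven luciferase, viability read as total photon flux per second by IVIS imaging following D-luciferin, vehicle control 0.1% DMSO.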

Question: How did the cell viability turn out when `NC(=O)C1CCCc2c1[nH]c1ccc(Cl)cc21` (stereo unspecified) was run?
Answer: Its cell viability is 102 ± 2.3.

Question: For `Nc1cc(C(Cl)=C(Cl)Cl)c(S(N)(=O)=O)cc1S(N)(=O)=O` [Clorsulon], which cell viability is on record?
Answer: Its cell viability is 125 ± 47.

Question: How did the cell viability turn out when `Nc1nc(=O)c2ncn(COC(CO)CO)c2[nH]1` [Ganciclovir] was run?
Answer: Its cell viability is 94.8 ± 2.

Question: `CNNCc1ccc(C(=O)NC(C)C)cc1.Cl` [Procarbazine HCl] was tested. Which cell viability did it give?
Answer: The cell viability was 96.1 ± 13.

Question: With `CC(=O)N1CCN(c2ccc(OCC3COC(Cn4ccnc4)(c4ccc(Cl)cc4Cl)O3)cc2)CC1` (stereo unspecified) [Ketoconazole] as the molecule, how does the cell viability read?
Answer: The cell viability was 36.4 ± 2.8.

Question: How did the cell viability turn out when `COC(=O)C1=C(C)NC(C)=C(C(=O)OC(C)C)C1c1cccc2nonc12` (stereo unspecified) [Isradipine (Dynacirc)] was run?
Answer: Its cell viability is 48.7 ± 41.

Question: For `Br.CN1CCCC1Cc1c[nH]c2ccc(CCS(=O)(=O)c3ccccc3)cc12` (stereo unspecified) [Eletriptan HBr], which cell viability is on record?
Answer: The cell viability was 80.12 ± 0.74.

Question: With `CCN(CC)CCOC(=O)C(c1ccccc1)c1ccccc1.Cl` [Adiphenine HCl] as the molecule, how does the cell viability read?
Answer: Its cell viability is 99.2 ± 22.

Question: `CCCN1CCCCC1C(=O)Nc1c(C)cccc1C.Cl.O` (stereo unspecified) [Ropivacaine hydrochloride monohydrate] was tested. Which cell viability did it give?
Answer: The cell viability was 105 ± 16.

System: HCI11 (cells of an ER-positive luminal breast cancer xenograft)
Assay: as above
Conditions: 10 µM; 72 h

Question: With `COC(=O)C(c1ccccc1Cl)N1CCc2sccc2C1.O=S(=O)(O)O` (stereo unspecified) [Clopidogrel] as the molecule, how does the cell viability read?
Answer: The cell viability was 119.

Question: With `CC(C)(C)C(=O)C(Oc1ccc(Cl)cc1)n1ccnc1` (stereo unspecified) [Climbazole] as the molecule, how does the cell viability read?
Answer: Its cell viability is 98.8.

Question: For `CCCN(CCC)CCc1cccc2c1CC(=O)N2.Cl` [Ropinirole HCl], which cell viability is on record?
Answer: The cell viability was 86.3.

Question: `CCCC(=O)Nc1ccc(OCC(O)CNC(C)C)c(C(C)=O)c1.Cl` (stereo unspecified) [Acebutolol HCl] was tested. Which cell viability did it give?
Answer: Its cell viability is 106.

Question: Which cell viability does the source give for `O=C(O)C=Cc1ccccc1` [Cinnamic acid] here?
Answer: The cell viability was 94.3.

Question: How did the cell viability turn out when `Nc1nc(=O)c2nc(CNc3ccc(C(=O)NC(CCC(=O)O)C(=O)O)cc3)cnc2[nH]1` (stereo unspecified) [Folic acid] was run?
Answer: Its cell viability is 85.3.

Question: How did the cell viability turn out when `OCC(O)CN1CCN(c2ccccc2)CC1` (stereo unspecified) [Dropropizine] was run?
Answer: The cell viability was 90.3.

Question: How did the cell viability turn out when `CN(C)CCC(c1ccccc1)c1ccccn1.O=C(O)C=CC(=O)O` (stereo unspecified) [Pheniramine Maleate] was run?
Answer: The cell viability was 101.

Question: `CC(C)(C)c1cc(NC(=O)Nc2ccc(-c3cn4c(n3)sc3cc(OCCN5CCOCC5)ccc34)cc2)no1` [Quizartinib (AC220)] was tested. Which cell viability did it give?
Answer: The cell viability was 111.

Question: For `O=c1nc[nH]c2c1ncn2C1CCC(CO)O1` (stereo unspecified) [Didanosine], which cell viability is on record?
Answer: The cell viability was 118.

Question: Which cell viability does the source give for `CC1(C)SC2C(NC(=O)Cc3ccccc3)C(=O)N2C1C(=O)[O-].[Na+]` (stereo unspecified) [Penicillin G Sodium] here?
Answer: Its cell viability is 105.

Question: `CCCCC(=O)N(Cc1ccc(-c2ccccc2-c2nnn[nH]2)cc1)[C@H](C(=O)O)C(C)C.CCOC(=O)[C@H](C)C[C@@H](Cc1ccc(-c2ccccc2)cc1)NC(=O)CCC(=O)O` was tested. Which cell viability did it give?
Answer: Its cell viability is 92.9.

Question: `Clc1ccc(COC(Cn2ccnc2)c2ccc(Cl)cc2Cl)c(Cl)c1` (stereo unspecified) [Miconazole] was tested. Which cell viability did it give?
Answer: Its cell viability is 82.

Question: `O=C(O)[C@H](O)[C@@H](O)C(=O)O.c1cnc2cc3c(cc2n1)C1CNC[C@@H]3C1` [Varenicline Tartrate] was tested. Which cell viability did it give?
Answer: The cell viability was 138.

Question: Which cell viability does the source give for `CN(C)CCC(c1ccc(Cl)cc1)c1ccccn1.O=C(O)C=CC(=O)O` (stereo unspecified) [Chlorpheniramine Maleate] here?
Answer: Its cell viability is 97.

Question: How did the cell viability turn out when `Nc1nc(CC(=O)Nc2ccc(CCNCC(O)c3ccccc3)cc2)cs1` (stereo unspecified) [Mirabegron (YM178)] was run?
Answer: Its cell viability is 107.

Question: Which cell viability does the source give for `CCCS(=O)c1ccc2nc(NC(=O)OC)[nH]c2c1` (stereo unspecified) [Albendazole Oxide] here?
Answer: The cell viability was 105.

Question: How did the cell viability turn out when `C=C1C(CO)C(O)CC1n1cnc2c(=O)nc(N)[nH]c21.O` (stereo unspecified) [Entecavir Hydrate] was run?
Answer: Its cell viability is 99.5.

Question: `Cc1ccccc1C(OCCN(C)C)c1ccccc1.O=C(O)CC(O)(CC(=O)O)C(=O)O` (stereo unspecified) [Orphenadrine Citrate] was tested. Which cell viability did it give?
Answer: The cell viability was 90.9.

Question: With `CCC(C)C(=O)OC1CC(C)C=C2C=CC(C)C(CCC3CC(O)CC(=O)O3)C21` (stereo unspecified) [Lovastatin] as the molecule, how does the cell viability read?
Answer: Its cell viability is 181.

Question: With `CN1CCC(=C2c3ccccc3CCc3sccc32)CC1.O=C(O)CC(O)C(=O)O` [Pizotifen Malate] as the molecule, how does the cell viability read?
Answer: The cell viability was 97.9.

Question: How did the cell viability turn out when `COCCCOc1cc(CC(CC(N)C(O)CC(C(=O)NCC(C)(C)C(N)=O)C(C)C)C(C)C)ccc1OC.COCCCOc1cc(CC(CC(N)C(O)CC(C(=O)NCC(C)(C)C(N)=O)C(C)C)C(C)C)ccc1OC.O=C(O)C=CC(=O)O` (stereo unspecified) [Aliskiren Hemifumarate] was run?
Answer: Its cell viability is 97.2.
